# Test results published in PubChem BioAssay (NCI).
# Where “and” joins values, the source holds several entries; their conditions need not be identical. Equal entries are not always repeated. The panel holds about 83,000 compounds, 20% with a hit somewhere; the sample as a whole holds those more often.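 Plates (96-well) were seeded with cells, treated with compound at one concentration, and incubated for 48 hours before percent growth was determined.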 Values without a mark were called inactive. Calls of active or inactive are those of the source. The calls were made as follows: active = growth percent below 10; inactive = the rest.
# Test system: MDA-MB-468 breast
# Test: NCI-60 one-dose screen, 48 h (100 = growth as untreated, 0 = no growth, -100 = all killed)
# Settings: 10 µM unless noted
row,Structure (SMILES),growth
1,Fc1ccc(Cc2ccc(F)cc2)cc1,104%
2,COc1cc(C(=O)OCCCCCCCCCCC[P+](c2ccccc2)(c2ccccc2)c2ccccc2)ccc1O,-27.7% (active)
3,CCOC(=O)c1c(SC)nn(-c2cc(=O)[nH]c3ccc(Br)cc23)c1N,115%
4,O=C(/C=C/C12c3ccccc3C(c3ccccc31)C1C(=O)NC(=O)C12)c1ccc(F)cc1 (configuration not stated),-25% (active)
5,COc1cc(N2C(=O)c3nccnc3C2=O)cc(OC)c1OC,115%
6,COc1cnc2c(c1)C(=O)c1c-2n(CCCN2CCOCC2)c(=O)c2cc(F)ccc12,-50.1% (active)
7,CCn1cc(-c2ccnc(NCCNS(=O)(=O)c3cccc4ccccc34)c2)c(-c2cccc(O)c2)n1,90.3%
8,NC(=NCCCOc1ccc(F)cc1)Nc1ccc(Cl)cc1,12.5%
9,COc1ccc(CSc2nnc(SCC(=O)Nc3ccc(Cl)cc3)s2)cc1,91.1%
10,CCCN(CCC)CCC(O)c1cc2c(c3ccccc13)CCCC2 (configuration not stated),72.2%
11,COc1ccc(-c2nocc2-c2cc(OC)c(OC)c(OC)c2)cc1,-15.5% (active)
12,CCNC1(NC#N)CCCCC1,101%
13,NC(=O)c1ccc(Br)o1,103%
14,CC(Cc1cccc2ccccc12)C(N)=O (configuration not stated),110%
15,O=C(O)C1C2C=CC(C2)C1C(=O)O (configuration not stated),119% and 22.9% and 92.2%
16,CCCS(=O)(=O)Nc1ccc(F)c(C(=O)c2c[nH]c3ncc(-c4ccc(OCCCC5CCCCN5)nc4)cc23)c1F (configuration not stated),69.6%
17,CCCCCN1C=C/C(=C\C(=O)N(C)c2ccc(Oc3ccccc3)cc2)c2ccccc21,22.3%
18,OC1(c2ccccc2)c2ccccc2N(c2ccccc2)c2ccc(Cl)cc21 (configuration not stated),-75.3% (active)
19,CCN(CC)CCOc1ccc(C(=C(c2ccccc2)C2CCCC2)c2ccc(OCCN(CC)CC)cc2)cc1,-77.5% (active)

row,Structure (SMILES),growth
1,CC(=O)c1sc(Nc2cccc(Nc3nc(C)c(C)s3)c2)nc1C,55%
2,Cc1ccc(S(=O)(=O)N/N=C/C2(c3ccccc3)CC2)cc1,95.8%
3,O=[N+]([O-])c1cccc(-c2nc3sccn3c2-c2ccnc(NCCNS(=O)(=O)c3ccc(C(F)(F)F)cc3)n2)c1,28.3%
4,COc1cc2nc(SCc3cc(OC)c(OC)c(OC)c3)n(-c3ccccc3OC)c(=O)c2cc1OC,97.9%
5,Nc1nc(N)c2c(n1)NC(c1ccc(Cl)cc1)CC(c1ccc(Nc3nc(NCCO)nc(Nc4ccc(Cl)cc4)n3)cc1)=N2 (configuration not stated),-29% (active)
6,O=C(Cn1cc(-c2ccccc2)nn1)Nc1nc(-c2ccc(Cl)cc2)cs1,92.6%
7,CC1(C)CC[C@]2(C(=O)Nc3ccccn3)CC[C@]3(C)C(=CC[C@@H]4[C@@]5(C)C/C(=C/c6ccncc6)C(=O)C(C)(C)[C@@H]5CC[C@]43C)[C@@H]2C1,19.2%
8,COc1ccc(C(=O)c2c(N)c(C#N)cn2-c2cccc(OC)c2)cc1,-3.17% (active)
9,COc1cc(C2CC(=O)c3c(C)nn(-c4nc5ccccc5[nH]4)c3C2)cc(OC)c1OC (configuration not stated),82%
10,CCN(CC)CCOc1ccc(Nc2ncc3cc(-c4c(Cl)cccc4Cl)c(=O)n(CCOC)c3n2)cc1,3.97% (active)
11,O=C(CCCCCCNC(=O)C(O)(O)C(F)(F)F)Nc1ncc(-c2ccc(Br)cc2)s1,-35.8% (active)
12,C#Cc1nc(/C=C/CCCCCCC(=O)NO)cs1,54.8%
13,CCc1nn2c(-c3ccc(Cl)cc3C)c(-c3cc(OC)c(OC)c(OC)c3)nc2s1,68.2%
14,Nc1nc(-c2cc3c(cc2Cl)NC(=O)/C3=C/c2ccccc2)cs1,33.7%
15,C=C(C)[C@@H]1CC[C@]2(C(=O)N3CCN(C)CC3)CC[C@]3(C)[C@H](CC[C@@H]4[C@@]5(C)CC[C@H](OC(=O)c6ccccc6C(=O)O)C(C)(C)[C@@H]5CC[C@]43C)[C@@H]12,107%
16,Nc1nc(C(=O)N/N=C/c2ccc(N3CCOCC3)cc2)nn1-c1ccc(S(N)(=O)=O)cc1,105%
17,CN1CCN(c2ccc(Nc3ncc(C(N)=O)c(NCCCNC(=O)C4CCC4)n3)cc2)CC1,6.58% (active)
18,Cc1ccc(-c2cn(C/C=C3\C=CN(S(=O)(=O)c4ccccc4)CC3)nn2)cc1,86.8%
